{"source": "PubChem BioAssay (Tox21)", "note": "Results filed as inconclusive are left out. Entries that show only a call come without a potency. Values without a mark were called inactive. Activity calls are given as the source filed them. Unless noted, the call rests on the fitted dose curve.", "data": [{"molecular_target": "Estrogen receptor (Homo sapiens) (UniProt P03372)", "sequence (P03372 whole entry, looked up)": "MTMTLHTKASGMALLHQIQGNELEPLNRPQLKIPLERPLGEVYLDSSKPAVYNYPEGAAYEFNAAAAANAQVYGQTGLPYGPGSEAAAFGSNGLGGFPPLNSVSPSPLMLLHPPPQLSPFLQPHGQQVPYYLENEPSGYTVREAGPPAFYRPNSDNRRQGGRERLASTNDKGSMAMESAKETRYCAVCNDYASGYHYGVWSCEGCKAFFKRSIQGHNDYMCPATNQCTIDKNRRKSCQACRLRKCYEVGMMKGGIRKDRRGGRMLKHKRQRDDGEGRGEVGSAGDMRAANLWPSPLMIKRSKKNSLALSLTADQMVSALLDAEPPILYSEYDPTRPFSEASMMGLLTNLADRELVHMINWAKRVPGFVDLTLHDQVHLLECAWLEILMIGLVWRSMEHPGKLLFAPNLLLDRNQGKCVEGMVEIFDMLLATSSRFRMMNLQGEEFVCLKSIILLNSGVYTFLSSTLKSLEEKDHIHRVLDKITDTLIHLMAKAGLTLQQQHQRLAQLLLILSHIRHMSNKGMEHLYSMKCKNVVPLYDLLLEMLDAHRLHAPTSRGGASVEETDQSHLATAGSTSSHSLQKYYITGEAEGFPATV", "assay": "qHTS assay to identify small molecule antagonists of the estrogen receptor alpha (ER-alpha) signaling pathway (AID 743069; active means well fitted curve in the direction sought with a large enough effect in the signal ratio in the repeat runs, not every such curve was filed as active; the % refers to the signal ratio; further: potency means the concentration at half of the fitted maximal effect)", "details": "HEK293 ER-alpha-UAS-bla, beta-lactamase ratio, antagonist mode; series mostly up to 69.4 µM", "procedure,_shortened": "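Compound effects are measured against 17beta-estradiol stimulation in HEK293 cells with a UAS-controlled beta-lactamase reporter for ER-alpha. Exposure lasts 18 hr at 37C; LiveBLAzer B/G FRET substrate follows for 2 hr at room temperature.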", "values": [{"molecule": "CCOC(=O)C(C)O", "note": "(stereo not drawn)", "Potency": "inactive"}, {"molecule": "O=C(Oc1ccccc1)c1ccc2ccccc2c1O", "Potency": "inactive"}, {"molecule": "CC12CC3CC(C)(C1)CC(N)(C3)C2", "Potency": "inactive"}, {"molecule": "NC(=O)c1ccccc1[N+](=O)[O-]", "Potency": "inactive"}, {"molecule": "Cc1ccc(NC(=O)N(C)C)cc1NC(=O)N(C)C", "Potency": "inactive"}, {"molecule": "O=S(=O)(Cl)c1c(Cl)cccc1Cl", "Potency": "inactive"}, {"molecule": "CCOC(=O)c1ccc(NC(=O)CN2CCCCC2)cc1", "Potency": "inactive"}, {"molecule": "CC1=CC[C@@H]2C[C@H]1C2(C)C", "activity, negative = inhibition": "12.8% [at 15 µM]"}, {"molecule": "CC(=O)OC(C)C[N+](C)(C)C", "note": "(stereo not drawn)", "Potency": "inactive"}, {"molecule": "FC(F)(F)C(F)(F)C(F)(F)C(F)(F)CCI", "Potency": "inactive"}, {"molecule": "CCN(Cc1cccc(S(=O)(=O)O)c1)c1ccc(C(=C2C=CC(=[N+](CC)Cc3cccc(S(=O)(=O)O)c3)C=C2)c2ccc(O)cc2S(=O)(=O)[O-])cc1", "Potency": "inactive"}, {"molecule": "CC(C)(C(=O)c1cccnc1)c1cccnc1", "Potency": "inactive"}, {"molecule": "COc1cc(OC)c2ccc(=O)oc2c1", "Potency": "inactive"}, {"molecule": "CC(C)C(O)C(C)(C)CO", "note": "(stereo not drawn)", "Potency": "inactive"}, {"molecule": "CC(CO)(CO)C(=O)O", "Potency": "inactive"}, {"molecule": "CC(C)OC(=O)c1ccccc1C(=O)OC(C)C", "Potency": "inactive"}, {"molecule": "COC(=O)C1=C(C)NC(C)=C(C(=O)OC(C)(C)CN(C)CCC(c2ccccc2)c2ccccc2)C1c1cccc([N+](=O)[O-])c1", "note": "(stereo not drawn)", "Potency": "10.7 µM [inhibitor] (active)"}, {"molecule": "CC1C(C)(C)C2=C(C(=O)CCC2)C1(C)C", "note": "(stereo not drawn)", "Potency": "inactive"}, {"molecule": "COc1cc(NC(C)CCCN)c2ncccc2c1", "note": "(stereo not drawn)", "Potency": "inactive"}, {"molecule": "CCN(CC)CCOc1ccccc1C(=O)CCc1ccccc1", "Potency": "inactive"}]}, {"system": "not listed separately", "assay": "qHTS assay to identify small molecule antagonists of the estrogen receptor alpha (ER-alpha) signaling pathway - cell viability counter screen (AID 743074); further: nearly all actives have a fitted effect of over 45% in size", "details": "ERalpha-bla HEK293 viability, CellTiter-Glo luminescence, 18 h; series mostly up to 69.4 µM", "values": [{"molecule": "CC(=O)c1ccc[nH]1", "Potency": "inactive"}, {"molecule": "CCO[Si](C)(CCCOCC1CO1)OCC", "note": "(stereo not drawn)", "Potency": "inactive"}, {"molecule": "COc1ccc(C2C(=O)c3ccccc3C2=O)cc1", "Potency": "inactive"}, {"molecule": "O=C(O)c1cc(Cl)cc(Cl)c1O", "Potency": "inactive"}, {"molecule": "CCOC(=O)C(C)O", "note": "(stereo not drawn)", "Potency": "inactive"}, {"molecule": "COc1ccc(-c2cc(=S)ss2)cc1", "Potency": "inactive"}, {"molecule": "O=C(c1ccccc1)c1ccc(O)cc1", "Potency": "inactive"}, {"molecule": "O=C(Oc1ccccc1)c1ccc2ccccc2c1O", "Potency": "inactive"}, {"molecule": "CCCOC(=O)c1c(Cl)c(Cl)c(Cl)c(Cl)c1C(=O)OCCC", "Potency": "inactive"}, {"molecule": "NC(=O)c1ccccc1[N+](=O)[O-]", "Potency": "inactive"}, {"molecule": "CCCCCCCCCCCCCC(=O)OCC(O)CO", "note": "(stereo not drawn)", "Potency": "inactive"}, {"molecule": "Cc1ccc(NC(=O)N(C)C)cc1NC(=O)N(C)C", "Potency": "inactive"}, {"molecule": "CNS(=O)(=O)c1cc(C(=O)N2CCC(CCN3C4CCC3CC(n3c(C)nc5ccccc53)C4)(c3cccc(F)c3)CC2)c(Cl)cc1F", "note": "(stereo not drawn)", "Potency": "inactive"}, {"molecule": "CC/C=C\\C/C=C\\C/C=C\\CCCCCCCC(=O)OCC", "Potency": "inactive"}, {"molecule": "O=S(=O)(Cl)c1c(Cl)cccc1Cl", "Potency": "inactive"}, {"molecule": "CCOC(=O)c1c(N)sc2c1CCN(Cc1ccccc1)C2", "Potency": "inactive"}, {"molecule": "COc1ccc(-n2nc(C(F)F)cc2-c2ccc(S(C)=O)cc2)cc1", "note": "(stereo not drawn)", "Potency": "inactive"}, {"molecule": "CCOC(=O)c1ccc(NC(=O)CN2CCCCC2)cc1", "Potency": "inactive"}, {"molecule": "CC1=CC[C@@H]2C[C@H]1C2(C)C", "activity, negative = cytotoxicity": "-16.5% [at 15 µM]"}, {"molecule": "O=[N+]([O-])C1(Br)COCOC1", "Potency": "inactive"}, {"molecule": "CC(=O)OC(C)C[N+](C)(C)C", "note": "(stereo not drawn)", "Potency": "inactive"}, {"molecule": "FC(F)(F)C(F)(F)C(F)(F)C(F)(F)CCI", "Potency": "inactive"}, {"molecule": "CC(C)(C(=O)c1cccnc1)c1cccnc1", "Potency": "inactive"}, {"molecule": "COc1cc(OC)c2ccc(=O)oc2c1", "Potency": "inactive"}, {"molecule": "CC(C)C(O)C(C)(C)CO", "note": "(stereo not drawn)", "Potency": "inactive"}, {"molecule": "COc1ccc(C(=O)NCc2ccc(OCCN(C)C)cc2)cc1OC", "Potency": "inactive"}, {"molecule": "Cc1cc(CCC(=O)OCCOCCOCCOC(=O)CCc2cc(C)c(O)c(C(C)(C)C)c2)cc(C(C)(C)C)c1O", "Potency": "inactive"}, {"molecule": "CC(CO)(CO)C(=O)O", "Potency": "inactive"}, {"molecule": "CC1C(C)(C)C2=C(C(=O)CCC2)C1(C)C", "note": "(stereo not drawn)", "Potency": "inactive"}, {"molecule": "CCCCCCCCCCCCCOS(=O)(=O)O", "Potency": "inactive"}, {"molecule": "CC(CCc1ccc(O)cc1)NCCc1ccc(O)c(O)c1", "note": "(stereo not drawn)", "Potency": "inactive"}, {"molecule": "COc1cc(NC(C)CCCN)c2ncccc2c1", "note": "(stereo not drawn)", "Potency": "inactive"}, {"molecule": "CCN(CC)CCOc1ccccc1C(=O)CCc1ccccc1", "Potency": "inactive"}]}, {"molecular_target": "Estrogen receptor (Homo sapiens) (UniProt P03372)", "assay": "qHTS assay to identify small molecule agonists of the estrogen receptor alpha (ER-alpha) signaling pathway (AID 743075)", "details": "HEK293 ER-alpha-UAS-bla, beta-lactamase FRET ratio, 18 h; series mostly up to 70.1 µM", "values": [{"molecule": "CC(=O)c1ccc[nH]1", "Potency": "inactive"}, {"molecule": "CCO[Si](C)(CCCOCC1CO1)OCC", "note": "(stereo not drawn)", "Potency": "inactive"}, {"molecule": "COc1ccc(C2C(=O)c3ccccc3C2=O)cc1", "Potency": "inactive"}, {"molecule": "CCOC(=O)C(C)O", "note": "(stereo not drawn)", "Potency": "inactive"}, {"molecule": "COc1ccc(-c2cc(=S)ss2)cc1", "Potency": "inactive"}, {"molecule": "O=C(Oc1ccccc1)c1ccc2ccccc2c1O", "Potency": "inactive"}, {"molecule": "CC12CC3CC(C)(C1)CC(N)(C3)C2", "Potency": "inactive"}, {"molecule": "NC(=O)c1ccccc1[N+](=O)[O-]", "Potency": "inactive"}, {"molecule": "Cc1ccc(NC(=O)N(C)C)cc1NC(=O)N(C)C", "Potency": "inactive"}, {"molecule": "CO[C@@H]1[C@@H](OC)[C@H](C)[C@@](O)(CC(=O)O)O[C@H]1[C@H](C)[C@H]1O[C@@]2(CC[C@@](C)([C@H]3CC[C@@](C)([C@@H]4O[C@@H]([C@H]5O[C@](C)(O)[C@H](C)C[C@@H]5C)C[C@@H]4OC4C[C@H](OC)[C@@H](OC)[C@H](C)O4)O3)O2)C[C@H](O)[C@H]1C", "note": "(stereo partly drawn)", "Potency": "inactive"}, {"molecule": "O=S(=O)(Cl)c1c(Cl)cccc1Cl", "Potency": "inactive"}, {"molecule": "CCOC(=O)c1c(N)sc2c1CCN(Cc1ccccc1)C2", "Potency": "inactive"}, {"molecule": "COc1ccc(-n2nc(C(F)F)cc2-c2ccc(S(C)=O)cc2)cc1", "note": "(stereo not drawn)", "Potency": "inactive"}, {"molecule": "CCOC(=O)c1ccc(NC(=O)CN2CCCCC2)cc1", "Potency": "inactive"}, {"molecule": "CC1=CC[C@@H]2C[C@H]1C2(C)C", "activation": "-0.944% [at 14.9 µM]"}, {"molecule": "O=[N+]([O-])C1(Br)COCOC1", "Potency": "inactive"}, {"molecule": "CC(=O)OC(C)C[N+](C)(C)C", "note": "(stereo not drawn)", "Potency": "inactive"}, {"molecule": "FC(F)(F)C(F)(F)C(F)(F)C(F)(F)CCI", "Potency": "inactive"}, {"molecule": "CCN(Cc1cccc(S(=O)(=O)O)c1)c1ccc(C(=C2C=CC(=[N+](CC)Cc3cccc(S(=O)(=O)O)c3)C=C2)c2ccc(O)cc2S(=O)(=O)[O-])cc1", "Potency": "inactive"}, {"molecule": "CC(C)(C(=O)c1cccnc1)c1cccnc1", "Potency": "inactive"}, {"molecule": "COc1cc(OC)c2ccc(=O)oc2c1", "Potency": "inactive"}, {"molecule": "CC(C)C(O)C(C)(C)CO", "note": "(stereo not drawn)", "Potency": "inactive"}, {"molecule": "COc1ccc(C(=O)NCc2ccc(OCCN(C)C)cc2)cc1OC", "Potency": "inactive"}, {"molecule": "CC(CO)(CO)C(=O)O", "Potency": "inactive"}, {"molecule": "CC(C)OC(=O)c1ccccc1C(=O)OC(C)C", "Potency": "inactive"}, {"molecule": "COC(=O)C1=C(C)NC(C)=C(C(=O)OC(C)(C)CN(C)CCC(c2ccccc2)c2ccccc2)C1c1cccc([N+](=O)[O-])c1", "note": "(stereo not drawn)", "Potency": "inactive"}, {"molecule": "CC1C(C)(C)C2=C(C(=O)CCC2)C1(C)C", "note": "(stereo not drawn)", "Potency": "inactive"}, {"molecule": "CC(CCc1ccc(O)cc1)NCCc1ccc(O)c(O)c1", "note": "(stereo not drawn)", "Potency": "inactive"}, {"molecule": "COc1cc(NC(C)CCCN)c2ncccc2c1", "note": "(stereo not drawn)", "Potency": "inactive"}, {"molecule": "CCN(CC)CCOc1ccccc1C(=O)CCc1ccccc1", "Potency": "inactive"}]}]}
